MEKK3 PB1 HTS: modulators of MEKK3-MEK5 PB1 binding, primary screen, biochemical, wildtype MEKK3, multiplex bead flow cytometry, Alexa488-MEK5; Mitogen-activated protein kinase kinase kinase 3 (Homo sapiens), Q99759; bead-based flow cytometry, Alexa488-MEK5 binding to MEKK3; actives lie on both sides; 0 = blocked by unlabeled MEK5, 100 = vehicle; binding response (% of control), % at 10 µM; hit rate 1.4% among 290,000; AID 1529, 2009;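 active = binding response more than 3 SD above or below the average of its plate-row segment, actives on both sides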;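 also: Alexa488 bead fluorescence after subtracting the streptavidin-only scavenger bead signal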
CHT allo act: CHT positive allosteric modulators, primary screen, cell-based, membrane potential dye, choline EC20. CHT-expressing cells; active compounds read high; LV-AA mutant CHT in HEK293 cells. B-score at 10 µM. hit rate 0.49% among 310,000. AID 488977, 2010;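 active = initial fluorescence not abnormally high and integrated response B-score, plate-corrected, over 3 SD above library mean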
Target sequence (Q9GZV3 whole entry, looked up): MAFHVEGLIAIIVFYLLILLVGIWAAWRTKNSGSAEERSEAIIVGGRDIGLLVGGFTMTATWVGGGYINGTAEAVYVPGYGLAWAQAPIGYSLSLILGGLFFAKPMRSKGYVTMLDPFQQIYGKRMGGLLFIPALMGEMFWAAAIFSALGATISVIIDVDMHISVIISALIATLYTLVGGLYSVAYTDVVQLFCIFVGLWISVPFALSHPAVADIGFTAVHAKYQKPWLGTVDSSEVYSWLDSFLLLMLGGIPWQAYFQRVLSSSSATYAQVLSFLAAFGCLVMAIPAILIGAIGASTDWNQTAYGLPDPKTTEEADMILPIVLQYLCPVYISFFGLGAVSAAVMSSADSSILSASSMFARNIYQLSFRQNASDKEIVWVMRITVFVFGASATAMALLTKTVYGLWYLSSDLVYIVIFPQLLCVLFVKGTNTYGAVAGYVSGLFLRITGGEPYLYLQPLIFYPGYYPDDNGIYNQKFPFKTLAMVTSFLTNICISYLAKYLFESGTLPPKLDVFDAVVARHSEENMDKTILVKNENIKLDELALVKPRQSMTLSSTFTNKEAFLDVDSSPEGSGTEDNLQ
MEKK2mut PB1 HTS: MEK5 binding signal on mutant MEKK2 PB1, primary screen, biochemical, multiplex bead flow cytometry, Alexa488-MEK5. percent response, % at 10 µM. Alexa488-MEK5 binding to MEKK2 mutant. hit rate 0.35% among 290,000; in the data active = percent response above about 24%, passing the limit was not always enough
MEKK2wt PB1 HTS: modulators of MEK5 binding to wildtype MEKK2, primary screen, biochemical, multiplex bead flow cytometry, Alexa488-MEK5. binding response (% of control), % at 10 µM. Alexa488-MEK5 binding to MEKK2 WT; actives lie on both sides. AID 1531, 2009. hit rate 1.1% among 290,000; in the data active = binding response below about 67% or above about 130%
Mot1-301 SUMO: yeast Mot1-301 growth rescue at high temperature, primary screen, SUMOylation pathway inhibitor project, S. cerevisiae, ATP luminescence, 38.5C. S. cerevisiae Mot1-301 growth rescue; percent above DMSO median, 100 means doubled. growth rescue, % at 18.8 µM. hit rate 1% among 320,000. AID 2716, 2010;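 active = every valid replicate shows activation above 250% relative to neutral control wells; inactive = the rest, any valid replicate at or below 250%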
CHT inh: inhibitors of human choline transporter CHT. AID 488975, 2010. High affinity choline transporter 1 (Homo sapiens), Q9GZV3. hit rate 0.86% among 310,000. B-score at 10 µM. CHT-expressing cells, membrane potential dye, choline response; active compounds read low;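 active = B-score over 3 SD under the library average, and starting fluorescence ratio not unusually high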;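 also: choline stimulus applied at its EC90 after an EC20 pre-addition; B-score computed on integrated fluorescence ratio after choline addition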
MEKK2wt confirm: modulators of MEK5 binding to wildtype MEKK2, confirmation, biochemical, single concentration, multiplex bead flow cytometry; Alexa488-MEK5 binding to MEKK2 WT; actives lie on both sides; binding response (% of control), % at 10 µM; shares compounds with MEKK3 PB1 HTS; AID 1892, 2009; hit rate 2.4% among 5,900; in the data active = binding response below about 16% or above about 210%; inactive = in between
MEKK2mut confirm: mutant MEKK2 PB1-MEK5 binding signal retest – biochemical, single concentration, multiplex bead flow cytometry, confirmation; shares compounds with MEKK3 PB1 HTS; Alexa488-MEK5 binding to MEKK2 mutant; percent response, % at 10 µM; hit rate 2% among 5,900; AID 1893, 2009; in the data active = percent response mostly above about 71%, no sharp cut-off; inactive = mostly below about 38%;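 also: higher means compound restores mutant binding toward wildtype level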
MEKK3-MEK5 inh: MEKK3 wild-type PB1 binding to MEK5, inhibitors, confirmation, biochemical, bead multiplex flow cytometry, single concentration, wildtype; shares compounds with MEKK3 PB1 HTS; Alexa488-MEK5 binding to MEKK3; active compounds read low; binding response (% of control), % at 10 µM; hit rate 1.8% among 5,900;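 active = binding response below 72% of control, or above a set upper limit, though filed actives all read lower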;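 also: lower values mean stronger disruption of MEK5 binding to MEKK3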
Of the large screens only hits and unclear results are named; the others gave an inactive call (follow-up assays come after a bar, where shown); [ ] = remark or other dose. Compounds with a hit are over-represented: about 4.1% of the library has one in this group of screens.

NS(=O)(=O)c1ccc(NC(=O)c2c(F)cccc2Cl)cc1	MEKK3 PB1 HTS 131 | MEKK2wt confirm inactive | MEKK2mut confirm inactive | MEKK3-MEK5 inh inactive
COc1cccc(C2CC(=O)Nc3cc4c(cc32)CCC4)c1 (centres undefined)	none
CC(=O)c1nn(-c2ccc(C(F)(F)F)cc2)c(=O)[nH]c1=O	none
CCCCNC(=O)CSc1nc2ccsc2c(=O)n1CCCC(=O)NCCc1ccc(S(N)(=O)=O)cc1	none
C=CCN=C(C)C1=C(O)C(C)OC1=O (centres undefined)	MEKK3 PB1 HTS 134 | MEKK2wt confirm inactive | MEKK2mut confirm inactive | MEKK3-MEK5 inh inactive
CCOc1ccc(Nc2nc(N3CCCCC3)nc(N3CCCCC3)n2)cc1	MEKK3 PB1 HTS 78[inhibitor] | MEKK2wt confirm inactive | MEKK2mut confirm inactive | MEKK3-MEK5 inh inactive
FC(F)(F)c1cc(N2CCN(Cc3ccccc3)CC2)c2ccccc2n1	MEKK3 PB1 HTS 75.0[inhibitor] | MEKK2wt confirm inactive | MEKK2mut confirm inactive | MEKK3-MEK5 inh inactive
Cc1cc(-c2csc(NC(=O)c3ccc(=O)[nH]c3)n2)c(C)n1Cc1ccco1	none
O=[N+]([O-])c1cc(C(F)(F)F)cc([N+](=O)[O-])c1NCCN1CCNCC1	none
Cc1ccccc1-n1c(=O)c2ccccc2n2cnnc12	none
CCN(c1ccc(N=Cc2c(O)n(Cc3ccc(OC)cc3)c(=O)c3ccccc23)cc1)C(C)C	MEKK3 PB1 HTS 56[inhibitor], MEKK2mut PB1 HTS 175 (no result: CHT allo act, MEKK2wt PB1 HTS, Mot1-301 SUMO, CHT inh) | MEKK2wt confirm inactive | MEKK2mut confirm inactive | MEKK3-MEK5 inh inactive
S=C(Nc1ccc(Cl)cc1)NC1CCCCC1	none
CCO[C@@H]1OC(C(=O)Nc2ccccc2)=C[C@H](C2CC2)[C@H]1CCCO	none
COn1c(=O)c(-c2cccs2)[n+]([O-])c2ccccc21	none
NNc1nc(-c2ccccc2)nc2sc3c(c12)CCCC3	MEKK3 PB1 HTS 142 | MEKK2wt confirm inactive | MEKK2mut confirm inactive | MEKK3-MEK5 inh inactive
CCOCC(=O)Nc1nc2ccc(C)cc2s1	none
CCCOc1ccc(NC(=O)c2c(-c3ccccc3)noc2C)cc1	none
CCN(CC)CCN(C(=O)c1ccc(C(=O)c2ccccc2)cc1)c1nc2c(OC)cccc2s1	MEKK2mut PB1 HTS 42.0, MEKK2wt PB1 HTS 178.0 | MEKK2wt confirm inactive | MEKK2mut confirm inactive | MEKK3-MEK5 inh inactive
CCOc1ccc(N=c2oc3cc(O)ccc3cc2C(=O)NCC2CCCO2)cc1 (centres undefined)	Mot1-301 SUMO 356.7
Cc1ccc(NC(=O)CSC2=C(C#N)C(c3ccc4c(c3)OCO4)CC(=O)N2)cc1C (centres undefined)	MEKK3 PB1 HTS 81[inhibitor] | MEKK2wt confirm inactive | MEKK2mut confirm inactive | MEKK3-MEK5 inh inactive
CCOc1ccc(OCC(=O)Nc2ccc(OC)cc2[N+](=O)[O-])cc1	MEKK3 PB1 HTS 37[inhibitor] | MEKK2wt confirm inactive | MEKK2mut confirm inactive | MEKK3-MEK5 inh inactive
COc1cc(Cl)c(C)cc1NC(=O)c1ccc(S(C)(=O)=O)cc1	MEKK3 PB1 HTS 45.0[inhibitor] | MEKK2wt confirm inactive | MEKK2mut confirm inactive | MEKK3-MEK5 inh inactive
CCNC(=O)COC(=O)c1cccc(Br)c1	MEKK3 PB1 HTS 38.0[inhibitor], MEKK2wt PB1 HTS 39.0[inhibitor] | MEKK2wt confirm inactive | MEKK2mut confirm inactive | MEKK3-MEK5 inh inactive
Cc1ccccc1C(=O)NNC(=O)C1CCN(C(=O)Nc2ccccc2)CC1	Mot1-301 SUMO 342 (no result: MEKK3 PB1 HTS, MEKK2mut PB1 HTS, MEKK2wt PB1 HTS)
OCC1(Cc2cccc(C(F)(F)F)c2)CCN(Cc2cc(F)cc(F)c2)CC1	none
CN1CCN(c2cc(-c3ccccc3)nc3cc(-c4ccc(F)cc4)nn23)CC1	MEKK2mut PB1 HTS 34.0, MEKK2wt PB1 HTS 152.0 | MEKK2wt confirm inactive | MEKK2mut confirm inactive | MEKK3-MEK5 inh inactive
CN(C)c1ccc(C(=O)OCC(=O)c2ccc[nH]2)cc1	none (no result: MEKK3 PB1 HTS, CHT allo act, MEKK2mut PB1 HTS, MEKK2wt PB1 HTS, CHT inh)
O=C(NCc1ccc(F)cc1)C1CCCN(c2cnccn2)C1 (centres undefined)	none
Cc1c(NS(=O)(=O)c2ccccc2)c(=O)n(-c2ccccc2)n1C	MEKK3 PB1 HTS 126.0 | MEKK2wt confirm inactive | MEKK2mut confirm inactive | MEKK3-MEK5 inh inactive
C=CCNc1nc(-c2cccs2)c(CC(=O)O)s1	none
CCn1c(CNC(=O)c2ccc(Cl)cc2)nnc1SCC(=O)N1CCOCC1	none
Cc1c(C(=O)NCc2ccc3c(c2)cc(C)n3C)cccc1[N+](=O)[O-]	MEKK3 PB1 HTS 73[inhibitor] | MEKK2wt confirm inactive | MEKK2mut confirm inactive | MEKK3-MEK5 inh inactive
Clc1ccc(CNCC2CCCO2)c(Cl)c1 (centres undefined)	none (no result: MEKK3 PB1 HTS, MEKK2mut PB1 HTS, MEKK2wt PB1 HTS)
O=C(CCN1CCC(c2ccccc2)C1)c1cccs1 (centres undefined)	MEKK3 PB1 HTS 81[inhibitor] | MEKK2wt confirm inactive | MEKK2mut confirm inactive | MEKK3-MEK5 inh inactive
O=C(Nc1cccc(NC(=O)c2ccccc2)n1)c1ccccc1	none
CC(C)Oc1ccc(S(=O)(=O)N2CCOCC2)cc1NC(=O)C1=COCCO1	none (no result: MEKK3 PB1 HTS, MEKK2mut PB1 HTS, MEKK2wt PB1 HTS)
O/C(=C\c1nc2ccccc2nc1/C=C(\O)c1ccccc1)c1ccccc1	MEKK2wt PB1 HTS 20
CCCCCOc1ccc(CSC(=N)N)cc1[N+](=O)[O-]	MEKK2mut PB1 HTS 34, MEKK2wt PB1 HTS 148 | MEKK2wt confirm inactive | MEKK2mut confirm inactive | MEKK3-MEK5 inh inactive
COCCNC(=O)c1ccc(CS(=O)(=O)c2ccccc2OC)o1	none
C/C(=N/NC(=O)c1sc(NS(=O)(=O)c2ccccc2)nc1C)c1ccc(F)cc1	MEKK3 PB1 HTS 153 | MEKK2wt confirm inactive | MEKK2mut confirm inactive | MEKK3-MEK5 inh inactive
COc1cccc(NC2c3ccccc3C(=O)N2Cc2ccccc2Cl)c1 (centres undefined)	none

Screening data as filed in PubChem.
